A number with no mark means an inactive call.

The values that follow come from the supplement of paper PMC11732987, “Enantioselective OTUD7B fragment discovery through chemoproteomics screening and high-throughput optimisation” (Communications Chemistry, 2025).

UniProt O15372, sequence (O15372 whole entry): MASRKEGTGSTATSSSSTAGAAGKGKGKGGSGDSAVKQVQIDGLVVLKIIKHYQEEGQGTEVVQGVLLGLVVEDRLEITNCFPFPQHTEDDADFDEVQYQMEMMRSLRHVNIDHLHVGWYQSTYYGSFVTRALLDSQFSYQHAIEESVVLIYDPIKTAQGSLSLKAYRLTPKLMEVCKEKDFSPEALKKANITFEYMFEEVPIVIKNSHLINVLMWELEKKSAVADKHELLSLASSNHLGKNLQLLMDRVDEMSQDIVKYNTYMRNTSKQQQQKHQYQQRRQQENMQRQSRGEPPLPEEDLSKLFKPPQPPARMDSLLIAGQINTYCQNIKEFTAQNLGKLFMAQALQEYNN
UniProt Q9H9J4, sequence (Q9H9J4 whole entry): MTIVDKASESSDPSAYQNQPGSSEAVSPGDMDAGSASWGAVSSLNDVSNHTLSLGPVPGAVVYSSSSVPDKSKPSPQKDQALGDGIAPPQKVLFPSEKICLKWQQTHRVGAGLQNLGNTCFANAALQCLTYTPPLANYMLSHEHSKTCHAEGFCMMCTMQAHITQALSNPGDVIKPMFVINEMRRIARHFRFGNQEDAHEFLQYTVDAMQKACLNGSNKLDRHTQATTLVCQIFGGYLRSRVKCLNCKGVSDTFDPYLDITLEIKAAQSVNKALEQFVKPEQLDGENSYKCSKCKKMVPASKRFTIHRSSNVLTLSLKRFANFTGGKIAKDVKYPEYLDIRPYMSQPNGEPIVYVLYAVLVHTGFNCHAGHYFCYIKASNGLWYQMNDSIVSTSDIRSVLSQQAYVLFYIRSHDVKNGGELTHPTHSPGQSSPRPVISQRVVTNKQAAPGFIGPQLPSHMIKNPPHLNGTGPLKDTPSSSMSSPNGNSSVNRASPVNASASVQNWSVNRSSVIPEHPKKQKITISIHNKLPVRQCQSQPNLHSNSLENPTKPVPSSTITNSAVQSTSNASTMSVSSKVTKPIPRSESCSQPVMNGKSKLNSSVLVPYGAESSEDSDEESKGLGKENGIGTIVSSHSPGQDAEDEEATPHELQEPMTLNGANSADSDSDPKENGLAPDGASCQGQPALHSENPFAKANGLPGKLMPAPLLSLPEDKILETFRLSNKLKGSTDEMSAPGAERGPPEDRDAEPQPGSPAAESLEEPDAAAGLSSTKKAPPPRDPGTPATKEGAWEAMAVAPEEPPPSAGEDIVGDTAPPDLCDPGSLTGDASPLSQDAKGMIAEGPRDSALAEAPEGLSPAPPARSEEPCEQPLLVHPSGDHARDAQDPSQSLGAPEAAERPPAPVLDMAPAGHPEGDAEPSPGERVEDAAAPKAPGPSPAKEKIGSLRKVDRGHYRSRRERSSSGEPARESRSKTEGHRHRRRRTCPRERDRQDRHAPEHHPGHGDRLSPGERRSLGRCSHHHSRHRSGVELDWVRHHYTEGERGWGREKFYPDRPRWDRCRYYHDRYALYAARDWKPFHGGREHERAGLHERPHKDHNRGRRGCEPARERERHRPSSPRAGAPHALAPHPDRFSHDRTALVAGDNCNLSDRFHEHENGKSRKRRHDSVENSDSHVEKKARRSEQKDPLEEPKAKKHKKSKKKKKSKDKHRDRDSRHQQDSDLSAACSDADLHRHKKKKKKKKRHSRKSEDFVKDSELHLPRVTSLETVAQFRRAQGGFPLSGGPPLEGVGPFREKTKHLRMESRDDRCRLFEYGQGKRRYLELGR
UniProt P45974, sequence (P45974 whole entry): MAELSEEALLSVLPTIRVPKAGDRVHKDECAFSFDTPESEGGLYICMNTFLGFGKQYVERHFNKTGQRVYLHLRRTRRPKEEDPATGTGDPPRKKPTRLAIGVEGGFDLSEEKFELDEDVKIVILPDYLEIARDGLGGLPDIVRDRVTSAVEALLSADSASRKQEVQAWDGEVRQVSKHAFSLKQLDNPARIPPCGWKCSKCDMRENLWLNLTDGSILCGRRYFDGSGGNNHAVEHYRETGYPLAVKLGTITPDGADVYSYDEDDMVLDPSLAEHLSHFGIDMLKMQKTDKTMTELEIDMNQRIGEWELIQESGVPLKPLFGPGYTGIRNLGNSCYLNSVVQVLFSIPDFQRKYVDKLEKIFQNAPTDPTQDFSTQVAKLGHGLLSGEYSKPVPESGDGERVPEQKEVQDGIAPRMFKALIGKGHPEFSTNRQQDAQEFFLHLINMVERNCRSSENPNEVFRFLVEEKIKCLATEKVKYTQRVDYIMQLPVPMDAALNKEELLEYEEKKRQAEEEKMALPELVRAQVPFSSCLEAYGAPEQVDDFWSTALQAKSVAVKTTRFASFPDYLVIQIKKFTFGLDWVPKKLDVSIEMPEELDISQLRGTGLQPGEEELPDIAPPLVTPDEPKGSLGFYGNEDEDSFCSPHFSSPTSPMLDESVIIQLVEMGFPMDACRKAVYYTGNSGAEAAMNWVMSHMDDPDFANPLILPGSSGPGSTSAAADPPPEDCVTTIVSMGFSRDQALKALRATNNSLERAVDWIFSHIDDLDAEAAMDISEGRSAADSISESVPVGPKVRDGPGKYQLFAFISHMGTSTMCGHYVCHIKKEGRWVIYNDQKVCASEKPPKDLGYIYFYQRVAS
UniProt Q8N6M0, sequence (Q8N6M0 whole entry): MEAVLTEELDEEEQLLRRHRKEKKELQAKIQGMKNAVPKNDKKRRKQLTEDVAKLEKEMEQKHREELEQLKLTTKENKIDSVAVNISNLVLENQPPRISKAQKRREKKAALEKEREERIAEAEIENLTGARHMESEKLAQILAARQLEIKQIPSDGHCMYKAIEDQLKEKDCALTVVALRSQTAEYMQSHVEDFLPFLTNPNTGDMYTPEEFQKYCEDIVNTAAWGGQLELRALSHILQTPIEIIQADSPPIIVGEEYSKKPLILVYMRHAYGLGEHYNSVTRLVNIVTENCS
UniProt Q96FW1, sequence (Q96FW1 whole entry): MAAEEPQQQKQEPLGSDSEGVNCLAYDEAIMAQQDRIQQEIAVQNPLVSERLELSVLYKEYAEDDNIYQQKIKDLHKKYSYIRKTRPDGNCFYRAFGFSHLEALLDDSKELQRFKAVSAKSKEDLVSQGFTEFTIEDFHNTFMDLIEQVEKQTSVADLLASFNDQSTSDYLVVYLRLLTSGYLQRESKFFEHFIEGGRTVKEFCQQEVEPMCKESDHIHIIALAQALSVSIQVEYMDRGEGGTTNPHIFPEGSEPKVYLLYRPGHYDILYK
UniProt Q92560, sequence (Q92560 whole entry): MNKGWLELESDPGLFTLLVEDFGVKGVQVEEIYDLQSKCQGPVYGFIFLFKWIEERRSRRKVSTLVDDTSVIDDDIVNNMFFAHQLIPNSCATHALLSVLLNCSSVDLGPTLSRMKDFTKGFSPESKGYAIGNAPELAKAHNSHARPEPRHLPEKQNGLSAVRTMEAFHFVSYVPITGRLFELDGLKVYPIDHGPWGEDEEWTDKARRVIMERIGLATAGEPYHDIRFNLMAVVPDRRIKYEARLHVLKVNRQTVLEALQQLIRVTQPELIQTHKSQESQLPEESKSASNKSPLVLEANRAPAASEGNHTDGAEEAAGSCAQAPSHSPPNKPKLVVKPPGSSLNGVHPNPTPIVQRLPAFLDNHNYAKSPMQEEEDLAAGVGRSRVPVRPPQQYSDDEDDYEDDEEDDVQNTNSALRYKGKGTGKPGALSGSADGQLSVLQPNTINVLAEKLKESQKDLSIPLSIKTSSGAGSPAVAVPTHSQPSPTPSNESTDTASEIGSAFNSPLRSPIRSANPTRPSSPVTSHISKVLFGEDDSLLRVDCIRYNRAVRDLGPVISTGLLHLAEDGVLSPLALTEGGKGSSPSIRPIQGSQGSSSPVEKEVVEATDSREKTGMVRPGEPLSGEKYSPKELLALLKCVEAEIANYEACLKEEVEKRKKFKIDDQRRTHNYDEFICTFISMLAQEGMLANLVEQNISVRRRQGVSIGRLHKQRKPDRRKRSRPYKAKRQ
UniProt Q9UHP3, sequence (Q9UHP3 whole entry): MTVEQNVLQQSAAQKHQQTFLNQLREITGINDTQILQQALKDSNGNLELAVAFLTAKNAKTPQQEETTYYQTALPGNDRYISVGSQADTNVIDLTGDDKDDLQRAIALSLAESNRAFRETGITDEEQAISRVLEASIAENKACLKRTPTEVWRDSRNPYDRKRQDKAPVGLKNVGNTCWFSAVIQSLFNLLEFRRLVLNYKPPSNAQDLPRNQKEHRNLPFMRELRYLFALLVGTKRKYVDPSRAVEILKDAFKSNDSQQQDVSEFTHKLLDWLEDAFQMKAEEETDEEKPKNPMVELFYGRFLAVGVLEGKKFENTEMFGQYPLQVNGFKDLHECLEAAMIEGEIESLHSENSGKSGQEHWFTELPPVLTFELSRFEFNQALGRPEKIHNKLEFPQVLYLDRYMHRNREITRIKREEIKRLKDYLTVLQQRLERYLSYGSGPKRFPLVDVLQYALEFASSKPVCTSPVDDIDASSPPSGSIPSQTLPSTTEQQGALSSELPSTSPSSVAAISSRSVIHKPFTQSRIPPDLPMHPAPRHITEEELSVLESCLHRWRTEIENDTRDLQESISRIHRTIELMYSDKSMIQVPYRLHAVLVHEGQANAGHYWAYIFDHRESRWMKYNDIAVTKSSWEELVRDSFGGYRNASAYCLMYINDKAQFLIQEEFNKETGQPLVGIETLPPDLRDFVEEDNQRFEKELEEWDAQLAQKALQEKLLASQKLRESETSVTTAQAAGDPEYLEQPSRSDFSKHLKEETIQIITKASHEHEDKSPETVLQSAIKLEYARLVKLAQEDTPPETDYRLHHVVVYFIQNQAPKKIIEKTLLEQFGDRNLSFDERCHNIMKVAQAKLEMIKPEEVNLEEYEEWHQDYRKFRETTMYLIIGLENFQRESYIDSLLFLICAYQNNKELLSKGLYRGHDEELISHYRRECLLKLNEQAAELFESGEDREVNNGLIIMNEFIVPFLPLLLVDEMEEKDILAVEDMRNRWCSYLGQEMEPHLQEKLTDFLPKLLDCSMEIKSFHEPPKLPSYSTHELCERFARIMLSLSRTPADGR

Compound in the first assay: COc1cccc(CN(C)C(=O)CCl)c1
The experiment in a line: log2 ratio of Biotin-Ahx-Ub-VS probe labelling (compound/DMSO); higher = less target engagement, active = hit call of the paper (q ≤ 0.05, log2 ratio ≤ -1). The settings on record: compound concentration: 50uM; treatment time: 3 h. The method, then: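 Round 2 competitive ABPP in HEK293T lysate. Compounds were tested at 50 and 200 µM for 3 h, followed by Biotin-Ahx-Ub-VS enrichment and diaPASEF LC-MS/MS. Values are the average log2 ratio (compound/DMSO) from an unpaired t-test (n=3 treated, n=26 DMSO).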
As to USP25 (UniProt Q9UHP3), the “log2 ratio of Biotin-Ahx-Ub-VS probe labelling” value (“log2 ratio” for short) was -1.88 (active).
Regarding OTUD6B (UniProt Q8N6M0), the “log2 ratio” value was -0.149.
Turning to UCHL1 (UniProt P09936), the “log2 ratio” value is -0.0521.
With UniProt Q9UGI0, the “log2 ratio” value is -0.354.
On to USP5 (UniProt P45974), for which the “log2 ratio” value is 0.274.
Take BAP1 (UniProt Q92560): the “log2 ratio” value was -1.22 (active).
For USP28 (UniProt Q96RU2), the “log2 ratio” value is -0.0726.
For OTUB1 (UniProt Q96FW1), the “log2 ratio” value is -0.0418.
Same read-out and setting: then EIF3H (UniProt O15372), with -0.183; and UniProt Q70EL2, with -0.17; and USP10 (UniProt Q14694), with -0.177.
For USP36 (UniProt Q9P275), the “log2 ratio” value was -0.0259.
Take USP42 (UniProt Q9H9J4): the “log2 ratio” value was 0.0563.
In the case of OTUD7B (UniProt Q6GQQ9), the “log2 ratio” value is -0.372.
USP9X (UniProt Q93008): the “log2 ratio” value is -0.0295.
Same read-out and setting: for USP8 (UniProt P40818) the value was -0.108; for UCHL5 (UniProt Q9Y5K5), -0.115.
With UniProt P51784, the “log2 ratio” value was 0.0601.
On to USP7 (UniProt Q93009), for which the “log2 ratio” value is -0.4.
Turning to EIF3F (UniProt O00303), the “log2 ratio” value was -0.14.

Still in this assay, the particulars now being: compound concentration: 200uM; treatment time: 3 h.
As to USP25 (UniProt Q9UHP3), the “log2 ratio” value was -0.899.
In the case of OTUD6B (UniProt Q8N6M0), the “log2 ratio” value was -0.283.
On to UCHL1 (UniProt P09936), for which the “log2 ratio” value is 0.0224.
In the case of UniProt Q9UGI0, the “log2 ratio” value was -0.0472.
On to USP5 (UniProt P45974), for which the “log2 ratio” value is 0.357.
As for BAP1 (UniProt Q92560), the “log2 ratio” value is -3.29 (active).
Take USP28 (UniProt Q96RU2): the “log2 ratio” value is -0.646.
For OTUB1 (UniProt Q96FW1), the “log2 ratio” value is 0.0222.
For the target EIF3H (UniProt O15372), the “log2 ratio” value was 0.043.
With UniProt Q70EL2, the “log2 ratio” value was -1.02 (active).
On to USP10 (UniProt Q14694), for which the “log2 ratio” value was 0.037.
For USP36 (UniProt Q9P275), the “log2 ratio” value is 0.018.
With USP42 (UniProt Q9H9J4), the “log2 ratio” value was 0.184.
Consider OTUD7B (UniProt Q6GQQ9), for which the “log2 ratio” value is -0.803.
Turning to USP9X (UniProt Q93008), the “log2 ratio” value was -0.23.
Turning to USP8 (UniProt P40818), the “log2 ratio” value is -0.0766.
On to UCHL5 (UniProt Q9Y5K5), for which the “log2 ratio” value was -0.295.
Same read-out and setting: then UniProt P51784, with -0.0791; and USP7 (UniProt Q93009), with -1.53 (active); and EIF3F (UniProt O00303), with -0.0452.
